Among the data in the supplement of paper PMC11026393 are difference values, retold here.

The assay relates to SH-SY5Y. As to the kind of experiment: difference in mean normalized H2B-mRuby nuclear fluorescence intensity relative to DMSO control (normalized intensity difference (DMSO = 0)); higher = stronger increase in transgene reporter fluorescence. The settings on record: 24 h. The method, then:
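Cancer cell lines stably expressing H2B-mRuby2 from a lentiviral PGK promoter were treated with each drug for 24 h and imaged on a Leica DMI8 (ex 541-551 / em 565-605 nm). Nuclei were segmented in CellProfiler. The value is the difference in mean per-nucleus normalized H2B-mRuby intensity versus DMSO-treated cells (about 3 repeats x 4 fields). Doxorubicin is itself fluorescent. Dasatinib is in nM.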

SMILES strings stand for the structures.

For `Nc1ncn([C@@H]2O[C@H](CO)[C@@H](O)[C@H]2O)c(=O)n1` (concentration unit: uM), the difference (concentration: 1) is 0.0451; the difference (concentration: 2.5) was found to be 0.0373; the difference (concentration: 5) was determined as 0.0486; the difference (concentration: 10) is 0.0991; the difference (concentration: 20) was 0.0901.

For the compound `COc1cc([C@@H]2c3cc4c(cc3[C@@H](O[C@@H]3O[C@@H]5CO[C@@H](C)O[C@H]5[C@H](O)[C@H]3O)[C@H]3COC(=O)[C@H]23)OCO4)cc(OC)c1O` (concentration unit: uM), the difference runs as follows: (concentration: 1) 0.0162; (concentration: 2.5) 0.042; (concentration: 5) 0.0775; (concentration: 10) 0.0738; (concentration: 20) 0.0983.

`COc1cc2ncnc(Nc3ccc(F)c(Cl)c3)c2cc1OCCCN1CCOCC1` (concentration unit: uM): the difference reads like this: (concentration: 1) 0.0355; (concentration: 2.5) 0.0288; (concentration: 5) 0.0297; (concentration: 10) 0.0546; (concentration: 20) 0.086.

As to `Cc1[nH]c2ccccc2c1CCNCc1ccc(/C=C/C(=O)NO)cc1` (concentration unit: nM), the difference (concentration: 10) was found to be 0.13; the difference (concentration: 50) turned out to be 0.783; the difference (concentration: 100) is 1.09; the difference (concentration: 250) is 1.19; the difference (concentration: 500) is 1.16.

As for `COc1cccc2c1C(=O)c1c(O)c3c(c(O)c1C2=O)C[C@@](O)(C(=O)CO)C[C@@H]3O[C@H]1C[C@H](N)[C@H](O)[C@H](C)O1` (concentration unit: nM), the difference is, setting by setting: (concentration: 25) -0.0232; (concentration: 100) 0.0095; (concentration: 250) 0.0862; (concentration: 1000) 0.155; (concentration: 2500) 0.202.

In the case of `Cc1nc(Nc2ncc(C(=O)Nc3c(C)cccc3Cl)s2)cc(N2CCN(CCO)CC2)n1` (concentration unit: nM), the difference was 0.0391 (concentration: 25); 0.111 (concentration: 100); 0.137 (concentration: 250); 0.178 (concentration: 1000); 0.156 (concentration: 2500).
